The source made the active and inactive calls. The calls were made as follows: active = hit-call score of the fitted dose curve at least 0.9, where 1 is the maximum; inactive = score below 0.9.

Holding throughout (conditions): mRNA level, 48 h; actives raise or lower the signal
Read-out in test [1]: CFLAR gene, CFLAR (gene 8837)
Description: LTEA_HepaRG_CFLAR: Life Technologies and Expression Analysis (LTEA) Assay for CFLAR gene using HepaRG (AID 2283455). The procedure, abridged: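 Differentiated HepaRG cells in serum-free induction medium were exposed 48 h in duplicate to eight half-log concentrations up to 100 uM in 0.5% DMSO; mRNA measured by TaqMan qRT-PCR, normalized to ACTB, GAPDH, POLR2A; bidirectional fitting versus DMSO.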

Read-out in test [2]: Forkhead box O1 (FOXO1), FOXO1 (gene 2308)
Kind of test: LTEA_HepaRG_FOXO1: Life Technologies and Expression Analysis (LTEA) Assay for Forkhead box O1 (FOXO1) using HepaRG (AID 2283456). The procedure, abridged: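 Differentiated HepaRG cells, in serum-free induction medium with 0.5% DMSO, exposed 48 h in duplicate to 8-point half-log series from 100 uM. FOXO1 mRNA measured by TaqMan qRT-PCR, normalized to ACTB, GAPDH, POLR2A; bidirectional fit versus DMSO.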

Read-out in test [3]: growth arrest and DNA damage 45 (GADD45A), GADD45A (gene 1647)
Kind of test: LTEA_HepaRG_GADD45A: Life Technologies and Expression Analysis (LTEA) Assay for growth arrest and DNA damage 45 (GADD45A) using HepaRG (AID 2283458). The procedure, abridged:
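Differentiated HepaRG cells exposed 48 h in serum-free induction medium to 8 concentrations, top 100 uM in half-log steps, 0.5% DMSO. GADD45A mRNA quantified by qRT-PCR, normalized to ACTB, GAPDH and POLR2A; bidirectional fit versus DMSO.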

Read-out in test [4]: Forkhead box O3 (FOXO3), FOXO3 (gene 2309)
Description: LTEA_HepaRG_FOXO3: Life Technologies and Expression Analysis (LTEA) Assay for Forkhead box O3 (FOXO3) using HepaRG (AID 2283459). Summed up: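 Differentiated human HepaRG cells, 48 h post-plating, exposed in duplicate for 48 h in serum-free induction medium; 8-point half-log series from 100 uM in 0.5% DMSO. FOXO3 mRNA by TaqMan qRT-PCR, normalized to ACTB/GAPDH/POLR2A; bidirectional fit versus DMSO.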

Read-out in test [5]: ABC Transporter (ABCB1), ABCB1 (gene 5243)
Description: LTEA_HepaRG_ABCB1: Life Technologies and Expression Analysis (LTEA) Assay for ABC Transporter (ABCB1) using HepaRG (AID 2283460). The procedure, abridged:
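HepaRG cells exposed in duplicate for 48 h in serum-free induction medium to eight half-log concentrations up to 100 uM in 0.5% DMSO. ABCB1 mRNA quantified by qRT-PCR, normalised to ACTB, GAPDH and POLR2A; fitted bidirectionally versus DMSO.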

Read-out in test [6]: growth arrest and DNA damage 45 (GADD45B), GADD45B (gene 4616)
Description: LTEA_HepaRG_GADD45B: Life Technologies and Expression Analysis (LTEA) Assay for growth arrest and DNA damage 45 (GADD45B) using HepaRG (AID 2283461). The procedure, abridged: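 Transcript level quantified by Fluidigm TaqMan qRT-PCR with three housekeeping genes for normalization, analyzed for up- or down-regulation against 0.5% DMSO. HepaRG cultures dosed 48 h at eight half-log concentrations up to 100 uM, duplicates.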

Read-out in test [7]: ABC Transporter (ABCC3), ABCC3 (gene 8714)
Description: LTEA_HepaRG_ABCC3: Life Technologies and Expression Analysis (LTEA) Assay for ABC Transporter (ABCC3) using HepaRG (AID 2283462). Summed up: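 Transcript level by TaqMan qRT-PCR, normalised to three housekeeping genes, fitted in both directions relative to vehicle. Chemicals tested in duplicate at eight half-log concentrations up to 100 uM for 48 h on HepaRG cells (0.5% DMSO).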

Read-out in test [8]: ABC Transporter (ABCB11), ABCB11 (gene 8647)
Kind of test: LTEA_HepaRG_ABCB11: Life Technologies and Expression Analysis (LTEA) Assay for ABC Transporter (ABCB11) using HepaRG (AID 2283463). Summed up:
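Differentiated human HepaRG cells in serum-free induction medium, dosed in duplicate for 48 h. Eight-point half-log series from 100 uM in 0.5% DMSO; ABCB11 mRNA by qRT-PCR, normalized to ACTB, GAPDH, POLR2A, fitted bidirectionally versus DMSO.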

Read-out in test [9]: ABC Transporter (ABCC2), ABCC2 (gene 1244)
Description: LTEA_HepaRG_ABCC2: Life Technologies and Expression Analysis (LTEA) Assay for ABC Transporter (ABCC2) using HepaRG (AID 2283464). The procedure, abridged:
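Endpoint is ABCC2 transcript level from qRT-PCR, normalized to three housekeeping genes and fitted bidirectionally relative to DMSO. Human HepaRG cells received test chemical for 48 h at up to 100 uM (8 points, half-log steps, 0.5% DMSO), duplicate wells.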

Read-out in test [10]: Broad substrate specificity ATP-binding cassette transporter ABCG2 (Homo sapiens) (UniProt Q9UNQ0)
Kind of test: LTEA_HepaRG_ABCG2: Life Technologies and Expression Analysis (LTEA) Assay for ABC Transporter (ABCG2) using HepaRG (AID 2283465). Summed up:
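Differentiated HepaRG cells were exposed for 48 h in serum-free induction medium to 8 half-log concentrations, top 100 uM, in 0.5% DMSO. ABCG2 mRNA was measured by qRT-PCR, normalized to ACTB, GAPDH and POLR2A, with bidirectional fitting versus DMSO.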

Read-out in test [11]: ATP-citrate lyase (ACLY), ACLY (gene 47)
Kind of test: LTEA_HepaRG_ACLY: Life Technologies and Expression Analysis (LTEA) Assay for ATP-citrate lyase (ACLY) using HepaRG (AID 2283466). Summed up:
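Differentiated HepaRG cells exposed 48 h in serum-free induction medium to eight half-log concentrations up to 100 uM in 0.5% DMSO, duplicates. Transcript measured by Fluidigm TaqMan qRT-PCR, normalized to ACTB, GAPDH, POLR2A; bidirectional fit versus DMSO.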

Read-out in test [12]: Peroxisomal acyl-coenzyme A oxidase 1 (ACOX1) gene, ACOX1 (gene 51)
Description: LTEA_HepaRG_ACOX1: Life Technologies and Expression Analysis (LTEA) Assay for Peroxisomal acyl-coenzyme A oxidase 1 (ACOX1) gene using HepaRG (AID 2283467). Summed up:
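HepaRG cells, plated 48 h then switched to serum-free induction medium, were exposed in duplicate for 48 h to 8-point half-log concentrations up to 100 uM in 0.5% DMSO. ACOX1 mRNA was measured by qRT-PCR, normalized to ACTB/GAPDH/POLR2A, and fitted bidirectionally versus DMSO.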

Read-out in test [13]: Alkaline Phosphatase, Placental (ALPP) gene, ALPP (gene 250)
Description: LTEA_HepaRG_ALPP: Life Technologies and Expression Analysis (LTEA) Assay for Alkaline Phosphatase, Placental (ALPP) gene using HepaRG (AID 2283468). The procedure, abridged:
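ALPP transcript level, measured by qRT-PCR and normalized to three housekeeping genes (ACTB, GAPDH, POLR2A), after 48 h dosing of differentiated HepaRG in serum-free induction medium. Top concentration 100 uM with half-log dilutions (8 points, 0.5% DMSO, duplicates); bidirectional fitting relative to DMSO.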

Read-out in test [14]: Bcl-2 (BAD) gene, BAD (gene 572)
Kind of test: LTEA_HepaRG_BAD: Life Technologies and Expression Analysis (LTEA) Assay for Bcl-2 (BAD) gene using HepaRG (AID 2283469). The procedure, abridged:
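Differentiated HepaRG cells were exposed in duplicate in 0.5% DMSO for 48 h to eight-point half-log concentrations up to 100 uM. BAD mRNA was measured by Fluidigm TaqMan qRT-PCR, normalized to ACTB, GAPDH and POLR2A, and fitted bidirectionally against DMSO.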

Read-out in test [15]: Bcl-2 (BAX) gene, BAX (gene 581)
Description: LTEA_HepaRG_BAX: Life Technologies and Expression Analysis (LTEA) Assay for Bcl-2 (BAX) gene using HepaRG (AID 2283470). Summed up:
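Differentiated HepaRG cells exposed 48 h in serum-free induction medium, eight half-log concentrations from 100 uM, in duplicate, 0.5% DMSO vehicle. BAX mRNA by TaqMan qRT-PCR, normalised to ACTB, GAPDH and POLR2A.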

Read-out in test [16]: adenosine kinase (ADK) gene, ADK (gene 132)
Kind of test: LTEA_HepaRG_ADK: Life Technologies and Expression Analysis (LTEA) Assay for adenosine kinase (ADK) gene using HepaRG (AID 2283471). The procedure, abridged:
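ADK expression quantified by qRT-PCR, normalised to three housekeeping genes, after 48 h exposure of HepaRG cells to eight concentrations (top 100 uM, half-log steps, duplicate, 0.5% DMSO). Up- or down-regulation fitted relative to vehicle.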

Read-out in test [17]: Alpha-fetoprotein (AFP) gene, AFP (gene 174)
Kind of test: LTEA_HepaRG_AFP: Life Technologies and Expression Analysis (LTEA) Assay for Alpha-fetoprotein (AFP) gene using HepaRG (AID 2283472). Summed up: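 Differentiated human HepaRG cells exposed 48 h in serum-free induction medium, 8-point half-log series from 100 uM in 0.5% DMSO, duplicate. AFP mRNA by qRT-PCR, normalized to ACTB, GAPDH, POLR2A; bidirectional fit vs DMSO.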

Read-out in the next test: BCL2L11 (gene 10018)
Description: LTEA_HepaRG_BCL2L11: Life Technologies and Expression Analysis (LTEA) Assay for Bcl-2 (BCL2L11) gene using HepaRG (AID 2283473). The procedure, abridged:
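BCL2L11 transcript levels are measured by Fluidigm qRT-PCR, normalized to three housekeeping genes. HepaRG cultures were plated 48 h, then treated 48 h with test chemical (top 100 uM, half-log, 0.5% DMSO vehicle); curves were fitted bidirectionally against DMSO.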

Read-out in test [18]: Apolipoprotein A-V (APOA5) gene, APOA5 (gene 116519)
Description: LTEA_HepaRG_APOA5: Life Technologies and Expression Analysis (LTEA) Assay for Apolipoprotein A-V (APOA5) gene using HepaRG (AID 2283474). The procedure, abridged: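 APOA5 transcript levels were quantified by qRT-PCR, normalized to three housekeeping genes, after 48 h chemical treatment of HepaRG cells (8 points, 100 uM maximum, half-log steps, 0.5% DMSO). Curves fitted in both directions against vehicle.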

Sequence of Broad substrate specificity ATP-binding cassette transporter ABCG2 (Homo sapiens) (Q9UNQ0 whole entry, looked up): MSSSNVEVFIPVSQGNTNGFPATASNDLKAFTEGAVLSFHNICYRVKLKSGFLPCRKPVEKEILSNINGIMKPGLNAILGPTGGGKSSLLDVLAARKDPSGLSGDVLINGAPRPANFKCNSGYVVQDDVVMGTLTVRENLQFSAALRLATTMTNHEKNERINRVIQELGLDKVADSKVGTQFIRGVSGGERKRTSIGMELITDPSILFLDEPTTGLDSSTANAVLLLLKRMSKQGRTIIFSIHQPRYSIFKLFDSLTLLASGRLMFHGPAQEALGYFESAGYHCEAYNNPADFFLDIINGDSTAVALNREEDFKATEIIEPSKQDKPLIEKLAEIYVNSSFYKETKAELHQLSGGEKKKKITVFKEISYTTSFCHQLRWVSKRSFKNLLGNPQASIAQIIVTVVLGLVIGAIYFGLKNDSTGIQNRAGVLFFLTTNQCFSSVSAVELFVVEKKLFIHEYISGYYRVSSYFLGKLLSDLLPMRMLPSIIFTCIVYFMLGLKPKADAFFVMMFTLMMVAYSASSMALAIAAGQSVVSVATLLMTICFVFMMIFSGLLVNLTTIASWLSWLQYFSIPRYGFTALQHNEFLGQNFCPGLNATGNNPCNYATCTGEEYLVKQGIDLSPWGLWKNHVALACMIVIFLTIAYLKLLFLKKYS

Turning to `COc1cc(C(=O)NC2CCN(C)CC2)ccc1Nc1ncc2c(n1)N(C1CCCC1)CC(F)(F)C(=O)N2C`, the AC50 in test [1] is 14.4 µM (active); in [2], 11.5 µM (active); in [3], 4.65 µM (active); in test [5] it was 6.41 µM (active); in test [6], 25.4 µM (active); in test [7], 46.5 µM (active). In addition, the AC50 was 4.65 µM (active) in test [8]; 21.5 µM (active) in test [9]; 4.65 µM (active) in test [10]; 32.4 µM (active) in test [11]; 12.2 µM (active) in test [12]; 3.13 µM (active) in test [13]. For the same molecule, the results for the AC50 (in [14]; with BCL2L11 (gene 10018); in test [18]) were 11.1 µM (active), 46.5 µM (active) and 4.65 µM (active), respectively. The molecule was called inactive in [4], in test [15], in [16] and in [17].

For the origin of these results see PubChem BioAssay (EPA / NIEHS).
